# Hits are enriched below; roughly 1.3% of the tested compounds scored in any of these assays.
# Gli-Sufu antag: blocks Gli-Sufu signaling in a luciferase reporter. Sufu-KO-LIGHT fibroblasts, Gli luciferase reporter luminescence. inhibition, % at 5 µM. 340,000 compounds, 0.74% hits;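 active means inhibition above about 55%, limit read from the data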;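 further: 0% = DMSO-treated cells and 100% = wells with medium but no cells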
# NCOA2 inhibitor: inhibits human steroid receptor coactivator 2; AID 651957; 370,000 compounds, 0.17% hits; Q15596; inhibition, % at 9 µM; HEK293 GAL4-SRC2 luciferase reporter, luminescence;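 active means inhibition above the mean inhibition of all tested compounds plus 3 SD, set per campaign, cut at about 52% in these data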;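 further: 0% = DMSO treated cells and 100% = cells given Gossypol at 36 µM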
# SRC1 inh: human NCOA1 inhibition. inhibition, % at 3.6 µM. 360,000 compounds, 0.12% hits. AID 588354. Q15788. HEK293 GAL4-SRC1 luciferase reporter, luminescence;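 active means inhibition above the campaign mean plus 3 SD, with each screening campaign given its own cutoff, cut at about 60% in these data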;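 further: 0% = DMSO treated cells and 100% = gossypol at 36 µM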
# COUP-TFII inh: blocks human COUP-TFII nuclear receptor | P24468 | HEK293T NGFI-A luciferase reporter, luminescence | inhibition, % at 8.6 µM | 370,000 compounds, 0.7% hits | AID 686940;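 active means inhibition above a per-plate cutoff, mean inhibition of test wells between control levels plus 3 SD, cut at about 38% in these data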;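 further: cells cotransfected with COUP-TFII expression vector driving the NGFI-A reporter; 0% = median of COUP-TF2 test wells and 100% = reporter-only cells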
# Target sequence (P24468 whole entry, looked up): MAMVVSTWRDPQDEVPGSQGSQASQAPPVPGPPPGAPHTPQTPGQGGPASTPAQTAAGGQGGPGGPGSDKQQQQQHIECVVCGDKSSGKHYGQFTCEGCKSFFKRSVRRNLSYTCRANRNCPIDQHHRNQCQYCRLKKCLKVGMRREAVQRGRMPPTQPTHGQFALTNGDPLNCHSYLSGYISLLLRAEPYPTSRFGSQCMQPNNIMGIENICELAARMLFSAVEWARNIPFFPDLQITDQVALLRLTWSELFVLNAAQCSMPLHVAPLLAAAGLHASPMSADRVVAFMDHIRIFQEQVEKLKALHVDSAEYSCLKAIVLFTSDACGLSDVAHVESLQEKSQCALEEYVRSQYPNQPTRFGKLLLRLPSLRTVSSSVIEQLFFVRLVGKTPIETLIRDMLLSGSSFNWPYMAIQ
# NCOA3 inh: inhibits human SRC3 coactivator; inhibition, % at 3.6 µM; 360,000 compounds, 0.17% hits; Q9Y6Q9; HEK293 GAL4-SRC3 luciferase reporter, luminescence; AID 588352;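 active means inhibition above a per-campaign cutoff, the mean of all compounds plus 3 SD, cut at about 60% in these data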;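 further: 0% = DMSO-treated cells and 100% = gossypol-treated cells at 36 µM; higher means less SRC3-driven luciferase light from the GAL4 reporter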
# NR5A2 inv ag: suppresses constitutive activity of human LRH-1; O00482; HEK293T StAR-luciferase reporter, LRH-1 transfected, 24 h; inhibition, % at 3.6 µM; 360,000 compounds, 0.13% hits;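 active means inhibition above the mean inhibition of all tested compounds plus 3 SD, cut at about 73% in these data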;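 further: 0% = DMSO wells and 100% = reporter-only cells lacking LRH-1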
# Active calls of the source: *; i = inactive; . = no result given.
SMILES,Gli-Sufu antag,NCOA2 inhibitor,SRC1 inh,COUP-TFII inh,NCOA3 inh,NR5A2 inv ag
O=C1CN(C(=O)c2ccccc2)C(c2ccccc2)c2cc(F)ccc2N1 (stereo not drawn),2.2,15.5,-6.8,3.4,-15.1,0.4
Brc1ccc2c(c1)CN1CCCC1=N2,-7.7,-1.4,60.9*,10.8,39.4,44.7
CCC(C)CNC(=O)CN1C(=O)C2CCCCN2C(=O)c2ccccc21 (stereo not drawn),.,3.7,.,2.9,.,.
Cc1ccc(C)c(NC(=O)C2CCCN2S(=O)(=O)c2cccc3cccnc23)c1 (stereo not drawn),.,-6.8,.,16.9,.,.
Cc1cc(C)cc(Nc2nc3ccccc3c(=O)[nH]2)c1,1.2,-37.0,2.1,-3.4,-0.2,0.7
Cc1cc(C)n(CC(=O)NNC(=O)c2cccc(C(F)(F)F)c2)n1,3.9,18.4,7.0,0.2,-9.6,8.5
CN(C)CCN1C(=O)c2cccc3cc([N+](=O)[O-])cc(c23)C1=O,68.6*,i,30.7,-92.0,-30.5,81.6*
Cn1nnnc1N=N/C(=N/Nc1ccccc1)c1ccccc1,-0.6,24.7,76.3*,-23.7,81.3*,27.3
CCN(CC)C(=O)CC[C@H]1CC[C@]2(CCCN(S(=O)(=O)c3ccccc3)C2)O1,.,-11.4,.,8.1,.,.
Cc1cc(NC(c2ccc(Cl)cc2)c2ccc3cccnc3c2O)no1 (stereo not drawn),67.2*,46.0,48.3,7.2,45.8,12.5
Cc1c(C(=O)N(Cc2ccc(F)cc2)C2CCS(=O)(=O)C2)oc2ccccc12 (stereo not drawn),0.4,-3.9,-30.2,22.8,19.2,94.2*
C#CCOc1ccc(C2C3=C(COC3=O)Nc3cc4c(cc32)OCO4)cc1OC (stereo not drawn),-18.8,15.3,-13.8,-53.0,-0.8,-7.7
COc1ccc2cc3cc(C(=O)Nc4ccc(F)cc4)sc3nc2c1,.,.,.,-8.6,.,.
O=C(CN1C(=O)c2ccccc2S1(=O)=O)c1ccc(OC(F)F)cc1,78.2*,.,35.6,.,12.0,31.3
CC1CCN(Cc2c(C(=O)N/N=C/c3cc(Cl)ccc3O)nnn2-c2nonc2N)CC1,80.1*,-39.1,40.3,-4.1,56.8,8.5
Cc1cc(/C=C2/SC(=S)N(c3cccc(C(F)(F)F)c3)C2=O)c(C)n1-c1cccnc1,70.9*,.,17.2,.,15.5,34.2
COc1cc(C=O)ccc1OCCCOc1ccccc1C(=O)O,9.1,60.0*,-39.4,7.5,-61.5,-90.1
C=CCSc1nsc(NC(=O)Nc2ccc(F)cc2)n1,39.3,-0.9,17.1,53.6*,54.9,21.5
C/C(=N\Nc1ccc2nncn2n1)c1ccccn1,74.1*,19.2,73.3*,-20.6,75.6*,17.2
CCC[C@@H](CN1CCC[C@H]1CN1C(N)=NC[C@@H]1Cc1ccccc1)N1C[C@@H]([C@H](C)CC)N(CCCC2CCCC2)C1=N,61.4*,.,-12.8,.,-4.3,-3.5
CC1=CC(C)(C)Nc2ccc(OC(=O)c3ccco3)cc21,8.8,54.6*,10.0,12.8,-1.6,20.9
CC(NC(=O)CCc1nnc(-c2ccc(-c3ccccc3)cc2)o1)c1nc2ccccc2[nH]1 (stereo not drawn),5.4,67.0*,-19.8,34.8,-6.6,3.5
Cc1nc2ccccn2c1P(=O)(c1ccccc1)c1ccccc1,.,.,.,14.2,.,.
CCc1nnc(NC(=O)c2cccc(C(=O)Nc3nnc(CC)s3)n2)s1,84.6*,6.6,-34.2,-7.7,-13.6,-8.3
Cc1nn(C)c(C)c1/C=N/NC(=O)C(C)(C)Oc1ccc(Cl)cc1,4.7,.,11.8,.,18.4,3.6
SMILES,Gli-Sufu antag,NCOA2 inhibitor,SRC1 inh,COUP-TFII inh,NCOA3 inh,NR5A2 inv ag
CN(C)CCNC(=O)c1cccc2nc3c(ccc4ccccc43)nc12,33.9,-79.8,65.9*,-40.4,32.2,33.3
O=C(CSc1nc2ccccc2nc1N1CCOCC1)N1CCN(c2cccc(C(F)(F)F)c2)CC1,.,11.1,.,16.2,.,.
Cc1csc2ncnc(N3CCN(S(=O)(=O)c4cccc(C(F)(F)F)c4)CC3)c12,67.7*,10.3,10.8,-7.1,-2.0,10.3
O=C(C1=C(c2ccccc2)C(=O)c2ccccc2C1=O)c1ccccc1,14.7,56.7*,19.6,17.2,82.1*,-9.3
CCN1C/C(=C/c2cccc([N+](=O)[O-])c2)C(=O)/C(=C/c2cccc([N+](=O)[O-])c2)C1,58.3*,20.6,16.5,18.8,12.4,-10.5
CC(C)C(=O)NC(c1ccc(Cl)cc1Cl)c1ccc2cccnc2c1O (stereo not drawn),27.9,10.0,32.6,-32.6,23.5,83.5*
CC1CCN(Cc2c(C(=O)N/N=C/c3cc(Br)ccc3O)nnn2-c2nonc2N)CC1,86.5*,17.2,41.1,-10.3,68.2*,7.8
O=C(NCCCN1CCOCC1)c1cc(-c2ccc(Cl)c(Cl)c2)on1,-5.3,-6.7,-10.3,1.9,3.1,-10.7
O=C1C(Nc2ccccc2)=C(N2CCCCC2)C(=O)c2ccccc21,-15.4,1.2,29.4,5.7,67.6*,93.2*
COc1ccc(CC(=O)NC(=S)Nc2ccc(S(N)(=O)=O)cc2)cc1,-0.3,13.5,2.9,2.5,8.3,25.2
Cc1ccc(-n2c(C)cc(/C=C3\SC(=O)NC3=O)c2C)cc1,-85.7,-3.6,-166.7,-3.1,-94.4,-113.1
CNC(C#Cc1ccccc1)c1ccccc1C(F)(F)F (stereo not drawn),.,.,.,20.1,.,.
O=c1ccc2ccccc2c2ccccc12,.,69.9*,63.9*,0.6,74.7*,92.9*
NC(=O)c1cccc(-c2cnc(N)c(C(=O)c3cccnc3)n2)c1,-10.5,.,75.1*,.,62.8*,62.5
O=C(c1ccc(Cl)c(Cl)c1)N1CCC(Oc2cccnc2)CC1,.,-11.0,.,2.1,.,.
O=C(NNC1CC(=O)N(c2ccc(Br)cc2)C1=O)c1cccs1 (stereo not drawn),2.3,-10.1,-6.6,-31.4,-9.9,-14.3
COc1ccc(OC)c(NC(=O)CSc2nnc(CNC(=O)c3ccccc3F)o2)c1,40.1,-17.6,-1.3,-11.3,8.0,5.7
Cc1ccc(O)c(N=Nc2nccs2)c1,17.2,23.4,72.7*,-62.0,63.5*,82.5*
CCN(CC)C(=O)CC[C@H]1CC[C@]2(CCCN(C(=O)c3ccco3)C2)O1,.,4.0,.,-5.4,.,.
COc1ccc(C(=O)Nc2nc3ccccc3s2)c(OC)c1,87.8*,92.8*,88.8*,99.3*,91.0*,92.7*
COc1cccc2sc(=NC(=O)CCS(=O)(=O)c3ccc(C)cc3)n(C)c12,4.0,5.2,-0.7,-6.7,-3.7,-1.9
COc1ccccc1C(=O)Nc1nc2ccc(S(C)(=O)=O)cc2s1,-39.0,-32.5,-15.1,-20.3,-16.2,-8.4
CCCC#C/C(CCC)=C1\c2ccccc2C(=O)N1c1ccccc1,.,10.9,.,3.0,.,.
